The campaign covered roughly 2,400 compounds. About 750 (31%) were called active. This is one part of the list. Unmarked numbers belong to inactive results.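 How the source made its calls: active means median signal gain over dofetilide-blocked control wells reaching their mean plus 3 SD, so readout 1 at least 0; inactive means the rest.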

The target of this assay is Voltage-gated inwardly rectifying potassium channel KCNH2 (Homo sapiens) (UniProt Q12809). Kind of assay: modulators restoring hERG flux under dofetilide – cell-based, thallium flux, duplicate retest, dofetilide IC70, confirmation (AID 1835). The settings on record: hERG cell line, FluxOR thallium flux, dofetilide-blocked; at 10 µM; hits give high values. In general terms: The hERG channel carries a current that helps repolarise heart muscle cells.
Voltage-gated inwardly rectifying potassium channel KCNH2 (Homo sapiens), sequence (Q12809 whole entry, looked up): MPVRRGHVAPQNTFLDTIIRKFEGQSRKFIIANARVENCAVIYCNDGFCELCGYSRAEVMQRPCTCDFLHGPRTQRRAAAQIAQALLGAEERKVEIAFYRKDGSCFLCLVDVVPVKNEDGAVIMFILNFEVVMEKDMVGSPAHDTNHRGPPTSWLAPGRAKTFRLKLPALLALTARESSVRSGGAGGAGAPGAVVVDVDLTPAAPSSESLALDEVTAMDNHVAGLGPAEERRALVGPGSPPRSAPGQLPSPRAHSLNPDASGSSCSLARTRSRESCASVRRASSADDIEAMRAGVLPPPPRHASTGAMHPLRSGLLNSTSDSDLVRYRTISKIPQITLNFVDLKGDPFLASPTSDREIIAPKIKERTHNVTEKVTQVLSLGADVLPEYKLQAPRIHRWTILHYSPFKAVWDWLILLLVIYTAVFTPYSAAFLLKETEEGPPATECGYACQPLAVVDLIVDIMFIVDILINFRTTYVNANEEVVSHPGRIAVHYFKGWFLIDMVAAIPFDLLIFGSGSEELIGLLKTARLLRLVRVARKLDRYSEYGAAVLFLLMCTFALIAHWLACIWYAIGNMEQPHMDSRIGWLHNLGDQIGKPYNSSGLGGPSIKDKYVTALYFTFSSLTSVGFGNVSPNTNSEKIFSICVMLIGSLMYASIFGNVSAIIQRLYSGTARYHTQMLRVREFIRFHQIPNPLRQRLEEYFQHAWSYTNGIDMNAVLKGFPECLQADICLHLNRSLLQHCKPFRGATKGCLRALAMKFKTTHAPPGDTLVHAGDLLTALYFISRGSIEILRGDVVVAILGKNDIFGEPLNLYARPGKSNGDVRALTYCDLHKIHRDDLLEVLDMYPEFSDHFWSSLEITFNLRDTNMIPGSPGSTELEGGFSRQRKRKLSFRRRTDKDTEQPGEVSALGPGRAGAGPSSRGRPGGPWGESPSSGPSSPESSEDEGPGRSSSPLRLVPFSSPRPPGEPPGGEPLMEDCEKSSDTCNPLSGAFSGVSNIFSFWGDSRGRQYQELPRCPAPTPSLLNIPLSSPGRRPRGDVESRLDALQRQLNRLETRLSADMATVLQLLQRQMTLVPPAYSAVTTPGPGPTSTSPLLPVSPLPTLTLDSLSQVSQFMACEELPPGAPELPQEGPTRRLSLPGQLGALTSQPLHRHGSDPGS
As to `COC(=O)CCn1[nH]c(=O)c2ccccc2c1=O`, the activity increase over dofetilide control, less the hit threshold was -2%.
The same measure for `O=C(C[n+]1ccccc1)N/N=C/c1ccc(Cl)c(Cl)c1`: -13%.
As for `CCCCCCCCCCn1c2c(c(=N)c3c1CCC3)CCC2`, the activity increase over dofetilide control, less the hit threshold is 49% (active).
With `CCCOc1ccc(C(=O)NNC(=S)NC(=O)c2ccco2)cc1`, the activity increase over dofetilide control, less the hit threshold was -41%.
With `CCOC(=O)C1=C(Cn2cnc3ccccc32)NC(=O)NC1c1cc(C)ccc1C` (stereo not given), the activity increase over dofetilide control, less the hit threshold was -10%.
The same measure for `O=[N+]([O-])c1ccc(Nc2ccccc2F)nc1`: -3%.
On to `O=C(O)c1ccccc1NC(=O)c1cc2ccccc2oc1=O`, for which the activity increase over dofetilide control, less the hit threshold is 10% (active).
With `CC(C)Oc1ccccc1C1(c2ccccc2)NC(=O)NC1=O` (stereo not given), the activity increase over dofetilide control, less the hit threshold is -16%.
Consider `Cc1nnc(SCC2=C(C(=O)O)N3C(=O)C(NC(=O)Cn4nc(C(F)F)cc4C)C3SC2)s1` (stereo not given), for which the activity increase over dofetilide control, less the hit threshold is -5%.
Regarding `CCOc1ccc(C(=O)NC(=S)N(Cc2ccccc2)Cc2ccccc2)cc1`, the activity increase over dofetilide control, less the hit threshold was 73% (active).
Turning to `CC(C)OC(=O)CSc1nnc(C2CCCCC2)n1N`, the activity increase over dofetilide control, less the hit threshold is -15%.
The same measure for `CC1=NNC(=O)C1CC(=O)N/N=C/C=C/c1ccccc1` (stereo not given): -18%; for `COc1ccc(NC(=O)c2ccc(COCC(F)(F)C(F)F)cc2)cc1`: -14%; for `CCCCC1C2=C(CCCC2=O)OC2=C1C(=O)CCC2`: -13%.
The same measure for `O=C(O)CCCNC(=O)c1nn(Cc2ccccc2)c(=O)c2ccccc12`: 3% (active).
For the compound `CC(=O)c1ccc2c3c(cccc13)CC2`, the activity increase over dofetilide control, less the hit threshold was -7%.
With `CCO/C=C1\N=C(c2ccc(F)cc2)OC1=O`, the activity increase over dofetilide control, less the hit threshold is -5%.
Turning to `Cc1cccc(NC(=S)NC(=O)c2ccc(Br)o2)c1C`, the activity increase over dofetilide control, less the hit threshold is 6% (active).
The same measure for `CN(C(=S)NC(=O)c1ccc(Cl)cc1)C1CCCCC1`: -3%; for `Cc1ccc(S(=O)(=O)N2CCOCC2)cc1NC(=O)CSc1nc2ccccc2c(=O)n1Cc1ccccc1`: -5%.
As to `O=[N+]([O-])c1ccc(-c2ccc(/C=N/n3cnnc3)o2)c(Br)c1`, the activity increase over dofetilide control, less the hit threshold is 12% (active).
Regarding `O=c1c(O)c(-c2cccs2)oc2ccccc12`, the activity increase over dofetilide control, less the hit threshold is 62% (active).
Turning to `CCOC(=O)/C=C/c1ccc2c(c1)S(=O)(=O)N(c1cccc(OC)c1)[C@H]2CC(=O)OCC`, the activity increase over dofetilide control, less the hit threshold was -20%.
In the case of `S=c1[nH]nc(CSc2nc3ccccc3s2)n1C1CCCCC1`, the activity increase over dofetilide control, less the hit threshold is 5% (active).
The same measure for `Cc1ccc2c(c1)N(CCC(=O)NCc1cccnc1)C(=O)CO2`: -17%; for `C=C(C)CNC(=S)Nc1nc2c(cc1C(=O)OCC)CCCC2`: -4%; for `Cc1ccc2[nH]c3c(c2c1)CNCC3`: -15%.
Consider `O=C(c1ccc(Cl)c(S(=O)(=O)N2CCCC2)c1)N1CCN(c2ccccc2F)CC1`, for which the activity increase over dofetilide control, less the hit threshold was -1%.
In the case of `CCN(CC)c1ccc(/C=c2\sc3nnc(-c4ccccc4Cl)n3c2=O)cc1`, the activity increase over dofetilide control, less the hit threshold is -11%.
In the case of `CCC(=O)N1c2ccc(C)cc2C2=NNC(=S)NC21O` (stereo not given), the activity increase over dofetilide control, less the hit threshold is -6%.
For `CC(C)(C)n1nnnc1C(c1cccs1)N1CCN(Cc2ccccc2)CC1` (stereo not given), the activity increase over dofetilide control, less the hit threshold was -6%.
`O=C1C2C3C=CC(C4CC34)C2C(=O)N1/N=C/c1ccc(-c2ccc(F)cc2[N+](=O)[O-])o1` (stereo not given): the activity increase over dofetilide control, less the hit threshold was -1%.
For `Cc1ccc(C(=O)NC(=S)N(C)Cc2ccccc2)cc1`, the activity increase over dofetilide control, less the hit threshold is -3%.
The same measure for `Cc1ccc(/C=C/C(=O)c2ccccc(=O)c2O)c(C)c1`: 22% (active).
The same measure for `Nc1ccc2c(c1)C(=O)C(=O)c1ccccc1-2`: 10% (active); for `O=C(Nc1ccccc1C(=O)O)c1ccc(NC(=O)C2CC2)cc1`: -2%.
As for `COc1ccc(OC)c(S(=O)(=O)Nc2ccc(O)c3ccccc23)c1`, the activity increase over dofetilide control, less the hit threshold is -4%.
Take `CCOC(=O)C(=CNc1cc(C)ccn1)C(=O)OCC`: the activity increase over dofetilide control, less the hit threshold was 10% (active).
In the case of `O=C(Nc1ccc(Cl)cc1Cl)c1n[nH]c(Cn2cncn2)n1`, the activity increase over dofetilide control, less the hit threshold was -1%.
Consider `Fc1ccc2c(c1)C(c1ccncc1)=NNC(c1cccnc1)=N2`, for which the activity increase over dofetilide control, less the hit threshold was -13%.
For the compound `Cc1cccc(/C=N/n2c(COc3ccccc3)n[nH]c2=S)c1`, the activity increase over dofetilide control, less the hit threshold is 1% (active).
For the compound `O=C(NCc1ccc(Cl)cc1)C1CCN(S(=O)(=O)c2cccc3nonc23)CC1`, the activity increase over dofetilide control, less the hit threshold is -5%.
Turning to `CCOc1ccc(N=Nc2cc(C(C)C)ccc2O)cc1`, the activity increase over dofetilide control, less the hit threshold is -9%.
For the compound `Cc1ccc(NC(=O)CSc2nnc(-c3cccnc3)n2-c2ccc(C)cc2)cc1`, the activity increase over dofetilide control, less the hit threshold was -20%.
The same measure for `Cc1sc2nc(C(C)C)nc(SCC(=O)NCc3ccco3)c2c1C`: 16% (active); for `CCOc1ccc(NC(=O)c2ccc3c(c2)CCN3S(C)(=O)=O)cc1`: -21%; for `Cc1ccnc(SCCn2c(N3CC(C)OC(C)C3)nc3c2c(=O)n(C)c(=O)n3C)n1` (stereo not given): -26%.
For `N#Cc1ccc(-c2nc3cc(Cl)ccc3c(=O)n2O)cc1`, the activity increase over dofetilide control, less the hit threshold was -4%.
Take `COC(=O)/C=C1\S/C(=N/N=C/c2ccco2)NC1=O`: the activity increase over dofetilide control, less the hit threshold was -10%.
As to `NC(=O)c1ccsc1NC(=O)CS(=O)(=O)c1ccccc1`, the activity increase over dofetilide control, less the hit threshold was -9%.
For `N#C/C(=N/Nc1ccc([N+](=O)[O-])cc1)C(=N)N1CCCCC1`, the activity increase over dofetilide control, less the hit threshold was -20%.
For `NC(=O)C1CCN(C(=O)CC(c2ccccc2)c2ccccc2)CC1`, the activity increase over dofetilide control, less the hit threshold is -17%.
On to `Cc1cccc(C)c1NC(=O)Cn1cnc2c(=O)n(C)c(=O)n(C)c21`, for which the activity increase over dofetilide control, less the hit threshold was -17%.
The same measure for `O=c1c2cc(Cl)ccc2nc(-c2ccc([N+](=O)[O-])cc2)n1O`: 16% (active).
Consider `Cc1ccc(C2c3c(-c4ccccc4O)n[nH]c3C(=O)N2Cc2ccncc2)cc1` (stereo not given), for which the activity increase over dofetilide control, less the hit threshold is -3%.
`COCCN1C(=O)C(=O)/C(=C(/O)c2ccc(S(=O)(=O)N3CCOCC3)cc2)C1c1ccc(OC)c(OC)c1` (stereo not given): the activity increase over dofetilide control, less the hit threshold is -17%.
As for `CCCCCOc1ccc(C2C(C(C)=O)=C(C)Nc3ncnn32)cc1OC` (stereo not given), the activity increase over dofetilide control, less the hit threshold is -11%.
In the case of `CCNC(=S)Nc1scc(-c2ccccc2)c1C(=O)OCC`, the activity increase over dofetilide control, less the hit threshold was 5% (active).
The same measure for `COc1cc(/C=C/C(=O)O)ccc1OS(=O)(=O)c1cc(C)ccc1C`: -26%; for `Cc1ccc(NC(=S)NC(=O)c2ccc(Br)o2)c(C)c1`: 0%.
Take `Cc1c(Cl)cccc1NC(=S)N=Nc1c(O)n(CN2CCOCC2)c2ccccc12`: the activity increase over dofetilide control, less the hit threshold was 18% (active).
As to `CN(C)/C(=N\S(=O)(=O)c1ccccc1)c1ccc(F)cc1`, the activity increase over dofetilide control, less the hit threshold is -9%.
As to `COc1ccc(NC(=O)CN2C(=O)S/C(=C/c3cccn3-c3ccc(C(=O)O)cc3)C2=O)cc1`, the activity increase over dofetilide control, less the hit threshold is 94% (active).
For `COc1ccccc1C(=O)Nc1ccnn1C1CCN(C(=O)c2ccoc2C)CC1`, the activity increase over dofetilide control, less the hit threshold is -7%.
As for `COc1ccc(NC(=O)CSCC(=O)Oc2c(OC)cccc2OC)cc1`, the activity increase over dofetilide control, less the hit threshold was -26%.
`CCSC(=S)c1c(C)[nH]n(-c2ccccc2)c1=O`: the activity increase over dofetilide control, less the hit threshold is -19%.
`Cc1ccc(C(=O)N/N=C(/CC(=O)c2cccs2)C(F)(F)F)cc1`: the activity increase over dofetilide control, less the hit threshold was 3% (active).
Turning to `Cc1ccc([N+](=O)[O-])c2c1C(N1CC(C)OC(C)C1)C(C)(C)O2` (stereo not given), the activity increase over dofetilide control, less the hit threshold was -24%.
Consider `CCSc1nc2c(sc3ccccc32)c(=O)n1C(C)C`, for which the activity increase over dofetilide control, less the hit threshold was 25% (active).
Regarding `COc1ccc(CC(=O)Nc2ccc(-c3noc(-c4ccccc4OC)n3)cc2)cc1`, the activity increase over dofetilide control, less the hit threshold is -18%.
Regarding `C=CCc1cccc(C2Nc3ccccc3C(=O)N2O)c1O` (stereo not given), the activity increase over dofetilide control, less the hit threshold was 1% (active).
`CCOC(=O)Cc1nc2ccccc2o1`: the activity increase over dofetilide control, less the hit threshold is 5% (active).
With `CCC1SC2=NC(C)=C(C(=O)OC)C(c3ccc(C(=O)OC)cc3)N2C1=O` (stereo not given), the activity increase over dofetilide control, less the hit threshold is -1%.
The same measure for `Cc1ccc(OC(=O)c2ccc(Br)o2)cc1`: 37% (active); for `CN(C)c1oc(-c2ccccc2)nc1C#N`: -17%.
For `Cc1cc(-c2nnc(SCC(=O)Nc3ccc(C(F)(F)F)cc3)n2C)no1`, the activity increase over dofetilide control, less the hit threshold was -23%.
Turning to `COc1ccc(/C=C/C(=O)Nc2ccccc2C(=O)O)cc1OC`, the activity increase over dofetilide control, less the hit threshold is 18% (active).
As for `O=S(=O)(c1ccc(F)c(F)c1)N1CCN(c2ncccn2)CC1`, the activity increase over dofetilide control, less the hit threshold was -9%.
The same measure for `C/C=C(\C)CN1CCN(c2cccc(C)c2C)CC1`: -24%; for `OC(CNCCc1ccc(C(F)(F)F)cc1)COc1cccc2ccccc12` (stereo not given): -22%; for `CCC(=O)N1CCN(c2nc(CC)nc3sc4c(c23)CCCC4)CC1`: -30%.
With `Cc1cc(N2CCN(C)CC2)nc(N2CCOCC2)n1`, the activity increase over dofetilide control, less the hit threshold is -6%.
With `Cc1ccccc1C(=O)Nc1nc(=S)ss1`, the activity increase over dofetilide control, less the hit threshold is 39% (active).
For `Cc1ccc(NC(=O)c2ccc(NC3=NC4CS(=O)(=O)CC4S3)cc2)cc1` (stereo not given), the activity increase over dofetilide control, less the hit threshold was -14%.
Regarding `COc1cccc(OC)c1OCCOCCN1CCN(C)CC1`, the activity increase over dofetilide control, less the hit threshold is -17%.
For `O=S(=O)(Nc1cccc(-n2cnnn2)c1)c1ccc(Cl)nc1`, the activity increase over dofetilide control, less the hit threshold is -11%.
The same measure for `O=C(CCCOc1ccc(Cl)cc1Cl)Nc1ccccc1C(=O)O`: 3% (active); for `Cc1ccc(C(=O)NC2CCC(C)CC2)o1` (stereo not given): -23%.
Take `C=CCn1c(SCc2ccc(C(=O)O)cc2)nc2sc(C)c(C)c2c1=O`: the activity increase over dofetilide control, less the hit threshold was 20% (active).
The same measure for `Nn1c(SCC(=O)Nc2ccccc2F)nnc1C1CCCCC1`: -10%.
For the compound `Cc1ccc(N=Nc2ccc(O)c3ncccc23)cc1`, the activity increase over dofetilide control, less the hit threshold was 40% (active).
In the case of `Cc1cccc(NC(=S)NC(=O)c2ccc(Br)o2)c1`, the activity increase over dofetilide control, less the hit threshold is 33% (active).
On to `S=c1[nH]nc(Nc2ccc(Cl)cc2)s1`, for which the activity increase over dofetilide control, less the hit threshold is -3%.
In the case of `CC1CCN(c2ccccc2NC(=S)NC(=O)c2ccco2)CC1`, the activity increase over dofetilide control, less the hit threshold was -6%.
As to `COCC(=O)Nc1cc(C)cn(Cc2c(F)cccc2Cl)c1=O`, the activity increase over dofetilide control, less the hit threshold is -5%.

The values above are taken from PubChem BioAssay AID1835 (Johns Hopkins Ion Channel Center, 2009).
